# Laboratory results: PubChem BioAssay AID1851 (National Center for Advancing Translational Sciences (NCATS), 2009)
# Out of some 16,000 compounds screened, about 5,100 (32%) were called active. Inconclusive results (about 25%) are left out. Some of the results follow. Unmarked numbers belong to inactive results. Calls follow the shape of the dose curve; as a rule, active = well fitted curve in the direction sought with a large enough effect; inconclusive = small, poorly fitted or top-dose-only effect, or effect the other way; inactive = no such curve, though single readings can be large or run the other way.
# Target: Cytochrome P450 3A4 (Homo sapiens) (UniProt P08684)
# Test: Cytochrome panel assay with activity outcomes
# Conditions: recombinant CYP, pro-luciferin dealkylation, luminescence, p450-cyp3a4; series mostly up to 57.1 µM; activity, negative = inhibition: at the top concentration
# % is scaled to controls: 0 for no effect and ±100 for the full control effect.
# Sequence of Cytochrome P450 3A4 (Homo sapiens) (P08684 whole entry, looked up): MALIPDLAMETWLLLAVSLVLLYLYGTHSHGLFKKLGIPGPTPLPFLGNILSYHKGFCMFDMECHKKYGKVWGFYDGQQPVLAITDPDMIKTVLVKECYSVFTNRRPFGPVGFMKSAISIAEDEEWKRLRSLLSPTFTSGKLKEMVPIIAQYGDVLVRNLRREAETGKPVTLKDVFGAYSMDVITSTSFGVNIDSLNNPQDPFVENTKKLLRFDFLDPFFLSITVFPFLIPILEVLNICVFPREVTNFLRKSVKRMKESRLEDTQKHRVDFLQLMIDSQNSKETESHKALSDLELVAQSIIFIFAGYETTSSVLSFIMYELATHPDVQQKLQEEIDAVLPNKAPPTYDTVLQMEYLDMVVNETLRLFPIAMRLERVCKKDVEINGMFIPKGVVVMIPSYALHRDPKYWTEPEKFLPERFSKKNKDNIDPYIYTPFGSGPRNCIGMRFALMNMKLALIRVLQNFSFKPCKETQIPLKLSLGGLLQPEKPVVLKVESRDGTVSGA
SMILES,"activity, negative = inhibition",AC50
COC(Cc1nnc(SC)n1-c1ccc(Cl)cc1)OC,-7.38%,
CCCCCC(=O)N1CC2(CC(c3cccc(NC(=O)c4ccccc4)c3)=NO2)C[C@@H]1C(N)=O (stereo partly drawn),,15.8 µM (active)
O=C(NCCCN1CCCCCC1)C1CC(=O)N(CCc2ccccc2)C1 (stereo not drawn),-20.8%,
CCOc1[nH]n(-c2ccc(Cl)cc2)c(=O)c1C=Nc1ccc(O)cc1,-15.4%,
O=C(Nn1cnc2ccccc2c1=O)c1ccc(F)cc1Cl,,inactive
CC(=O)Nc1ccc(NCN2C(=O)C3C4CCC(C4)C3C2=O)cc1 (stereo not drawn),-16.7%,
N#CCCn1c(=O)c(-c2ccccc2)nc2cnc(Nc3ccccc3)nc21,-28.1%,
CCOc1ccc(NC(=O)N2CCC(C(N)=O)(N3CCCCC3)CC2)cc1,-3.16%,
Cc1ccccc1-c1cncnc1NCc1cccnc1,,0.631 µM (active)
Cc1nn2c(C)nc3sc4c(c3c2nc1=O)CC(C)(C)OC4,10.7%,
COc1ccc(C2=NOC(C(=O)NCc3ccco3)C2)cc1OC (stereo not drawn),-25.1%,
COC(=O)c1ccc(C(=O)OC)c(NC(=O)CSCc2ccc(Br)cc2)c1,,12.6 µM (active)
CC(C)c1cccc2nc3c(c([Si](C)(C)C)c12)Cn1c-3cccc1=O,,10 µM (active)
CCCCCCCNS(=O)(=O)c1cccc2c(Cl)cccc12,,7.94 µM (active)
Cc1cc(Oc2ccc(-c3ccccc3)cc2)nc(N2CCOCC2)n1,,inactive
Cc1ccc(-c2ncccc2OC(=O)C23CC4CC(CC(C4)C2)C3)cc1,-12.5% [at 2.29 µM],
CSc1ccc(S(=O)(=O)Nc2ccc3c4c(cccc24)CC3)cc1,,5.01 µM (active)

SMILES,"activity, negative = inhibition",AC50
Cn1c(=O)c2cc(S(=O)(=O)NCCC(=O)NCCc3ccc(Cl)cc3)ccc2n(C)c1=O,,12.6 µM (active)
CCCC(CCC)C(=O)NNc1cc(=O)c2c(=O)n(C)c(=O)n(C)c2[nH]1,-11.1%,
Cc1ccc(OC(=O)c2cccc(C(=O)Oc3ccc(C)cn3)n2)nc1,-2.88%,
c1ccc(CCc2nc(-c3ccccc3)no2)cc1,-24.8%,
Cc1ccc(CNC(=O)C2CC(c3ccccc3[N+](=O)[O-])=NO2)o1 (stereo not drawn),-23.2%,
O=C(O)c1ccccc1C1c2ccccc2Oc2ccccc21,26.1% [at 11.4 µM],
COc1ccc(O[C@H]2C=C[C@@H](c3ccccc3)O[C@H]2COC(=O)CC/C(C)=N\O[C@@H](C)CN2CCCc3nc(C)c(C)cc32)cc1,,3.16 µM (active)
O=C(NCc1ccccc1)c1sc(=S)n2c1[nH]c(=O)c1ccccc12,,3.98 µM (active)
CCOc1ccc(N2C(=O)c3cccnc3C2=O)cc1,-13.3%,
COCCNC(=O)CCCCCn1c(=S)[nH]c2ccccc2c1=O,,8.91 µM (active)
Cc1[nH]c2ccccc2c1/C=C(\C#N)C(=O)NC(C)c1ccccc1 (stereo not drawn),,7.08 µM (active)
O=C(Cn1cnc2c(oc3ccccc32)c1=O)NCc1ccco1,-25.9%,
CC1(C)c2ssc(=S)c2-c2ccccc2N1C(=O)CSC1=NCCS1,,1.78 µM (active)
Cn1c[n+](C)cc1/C=N/O,-10.6%,
CC1CN(C(=S)NC(=O)c2ccc([N+](=O)[O-])cc2)CC(C)O1 (stereo not drawn),2.57% [at 2.29 µM],
O=C(O)c1cc(N=Nc2ccc([N+](=O)[O-])cc2)ccc1O,-6.97% [at 11.4 µM],
